Sampled rows, rich in hits. Any-hit rate of the full collection: about 2.4%.
D2 ag-1: activates the human D2 dopamine receptor | P14416 | DiscoveRx PathHunter D2 beta-arrestin, luminescence, 90 min; 100% = 57 uM dopamine signal | activation, % (no concentration beside the values) | actives 0.084% (n = 360,000); in the data active = activation above about 40%
Target sequence (P14416 whole entry, looked up): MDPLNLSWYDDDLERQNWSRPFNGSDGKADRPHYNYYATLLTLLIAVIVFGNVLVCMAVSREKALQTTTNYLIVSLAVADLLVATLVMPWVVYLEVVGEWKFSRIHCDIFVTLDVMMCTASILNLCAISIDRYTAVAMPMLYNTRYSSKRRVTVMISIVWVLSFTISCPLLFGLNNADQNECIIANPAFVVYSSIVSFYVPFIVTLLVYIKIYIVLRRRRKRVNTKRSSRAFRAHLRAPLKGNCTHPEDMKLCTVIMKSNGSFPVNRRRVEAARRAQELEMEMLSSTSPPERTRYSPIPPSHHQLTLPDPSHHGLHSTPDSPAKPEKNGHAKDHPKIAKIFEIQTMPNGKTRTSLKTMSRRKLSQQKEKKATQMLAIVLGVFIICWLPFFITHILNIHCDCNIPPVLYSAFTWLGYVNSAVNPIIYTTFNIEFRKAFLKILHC
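DiscoveRx PathHunter D2 beta-arrestin cells (2,100/well) attached overnight, then compound-stimulated 90 min at 37 C in HBSS/10 mM HEPES/0.1% Tween-20 buffer; beta-galactosidase complementation read by luminescence after 1 h at ambient temperature. Dopamine 57 uM final (EC100) as control.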
D2 PAM-1: positive allosteric modulators of human D2 dopamine receptor; potentiation, % (concentration not given with the values); DiscoveRx D2 beta-arrestin cells, luminescence, 90 min; 100% = 57 uM dopamine signal; actives 0.23% (n = 360,000); in the data active = potentiation above about 50%
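PathHunter beta-arrestin assay in DiscoveRx D2 cells. Compounds were added with an EC20 of dopamine (50 nM final) for 90 min at 37 deg C. Luminescence was read 1 h after detection reagent, with 57 uM dopamine as the EC100 control.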
D2 ag-2: D2 dopamine receptor (human) agonism | P14416 | HEK293 T-REx D2 cells, calcium flux agonist mode | activation, % at 2 µM | actives 0.53% (n = 340,000);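 active = activation over 3 SD above normal in the single-dose calcium agonist read, cut at about 30% in these data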; also: 0% is about no effect
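HEK293 Trex D2 cells, tetracycline-induced, o/n 30 C 5% CO2; no-wash Ca dye, RT 30–90 min; 10-cycle baseline, 23 nl cpd added, kinetic Ca read 180 s; agonist hits = positive Ca response.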
D2 antag: D2 dopamine receptor (human) antagonism; P14416; HEK293 TREx D2 cells, calcium flux, dopamine EC80; inhibition, % at 10 µM; actives 2% (n = 340,000); AID 485344; in the data active = inhibition above about 30%; inactive = below that, where a call was filed; also: 0% is about no effect
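Read-out: kinetic calcium fluorescence (1 cycle/s) in inducible HEK293 T-REx D2 cells after an EC80 dopamine addition that followed 180 s compound preincubation. Loss of the dopamine response indicates antagonism.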
D2 PAM-2: D2 dopamine receptor (human) potentiation; P14416; HEK293 T-REx D2, calcium flux, EC20 dopamine potentiation; potentiation, % at 10 µM; actives 0.34% (n = 340,000); AID 485347;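 active = potentiation over 3 SD above the plate norm, cut at about 30% in these data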; also: 0% is about no effect
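Tetracycline-induced HEK293 T-REx cells force-coupled to calcium signalling expressed D2; compounds were pin-added after a 10 s baseline, read kinetically 180 s, then an EC20 dopamine challenge followed with a further 180 s calcium read.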
Numbers without * were called inactive; ? = inconclusive; . = no result given; ! = a repeat was not active.

SMILES	D2 ag-1	D2 PAM-1	D2 ag-2	D2 antag	D2 PAM-2
Cc1ccc(CNC(=O)CCCN2C(=O)COc3ccc(C)cc32)cc1	.	.	0	.	-10
CCCCCn1c(NCc2ccc(OC)cc2)nc2ccccc21	.	.	0	.	0
CN1CCN(/C=N/c2sc3c(c2C#N)CCCCC3)CC1	-1	-26	-1	-15	1
CCNc1nc(NCC)nc(N/N=C/c2ccc(O)c(O)c2)n1	14	8	0	44*	2
COc1cc2c3nnc(-c4ccc(F)cc4)c-3cn(Cc3ccccc3)c2cc1OC	50*	7	0	29	1
CC(C)Oc1ccc(CNC(=O)c2ccc(NC(=O)c3nsc4ccccc34)cc2)cc1	.	.	1	.	.
Cc1cc(Cl)ccc1OCC(=O)NNC(=O)CCOc1ccccc1	-1	-3	-1	31*	4
Cc1cc(NC(=O)CSc2cn(CCNC(=O)c3ccccc3)c3ccccc23)no1	3	3	-1	3	6
C=CCN1C(=O)C(CC(=O)O)SC1=Nc1cccc([N+](=O)[O-])c1 (stereo not drawn)	-4	-8	0	-14	10
Cc1cccc(C(=O)N[C@H](C(=O)NCCc2ccc(Cl)cc2)C(C)C)c1	-2	-2	-1	38*	-12
CCS(=O)(=O)N1CCc2cc(C(=O)NCc3ccccc3OC)ccc21	.	.	-1	.	-2
Clc1cccc(CN2CCC(Cc3ccccc3)CC2)c1	-2	-16	.	.	.
CCOc1ccc(OCCSc2ccc(S(=O)(=O)N3CCN(C)CC3)cn2)cc1	-2	1	1	30*	-1
Fc1ccc(-c2noc3ncnc(NCc4cccc(Cl)c4)c23)cc1	.	.	-1	.	-6
CC(=O)c1cccc(NC(=O)C2=CC(c3ccc4c(c3)OCO4)=NS(=O)(=O)N2C)c1	-2	-19	0	48*	-22
Fc1ccc(N2CCN(Cc3nnc(-c4ccccc4Cl)o3)CC2)cc1	.	.	0	.	-8
Cc1cc(C)c(S(=O)(=O)N2CCN(C(=O)N(C)C)CC2)c(C)c1	-1	-6	0	-5	32*
Cc1ccc(C(=O)NNc2ncnc3c2cnn3C)cc1	-2	-10	0	31*	12
Cc1cc(-c2cc(C(=O)Nc3ccccc3)on2)nc(NCC2CC2)n1	2	-4	.	.	.
Cc1ccc(Cn2c(=O)n(Cc3ccccc3)c(=O)c3oc4ccccc4c32)cc1	.	.	0	.	4
O=C(CN1CCN(c2ccccc2)CC1)NC(=O)NCc1ccco1	2	0	39*	-15	-11
CC(=O)Oc1c(Br)cc(N(C(C)=O)S(=O)(=O)c2ccccc2)c2ccccc12	?	-1	-3	33*	11
COC(=O)/C=C1\SC(=Nc2ccc(Cl)c(Cl)c2)NC1=O	6	-3	1	-1	.
COc1ccc(NC(=O)Cn2c(=O)n(-c3ccc(CC(=O)NCC4CCCO4)cc3)c(=O)c3ccccc32)c(OC)c1 (stereo not drawn)	.	.	0	.	1
Cc1ccccc1-c1noc(-c2cccnc2N(C)Cc2ccc(Cl)cc2)n1	.	.	1	.	0
SMILES	D2 ag-1	D2 PAM-1	D2 ag-2	D2 antag	D2 PAM-2
CCN1CCCC1CNC(=O)c1ccc(Sc2ccccc2Cl)c([N+](=O)[O-])c1 (stereo not drawn)	-1	-9	0	72*	-18
Cc1ccc(N2C(=O)C(Cl)=C(Nc3c(C)n(C)n(-c4ccccc4)c3=O)C2=O)cc1	-2	-2	0	32*	1
CC(C)(C)c1ccc2c(c1)N(CC(=O)O)C(=O)CO2	-1	5	0	-14	4
CC[C@H](C)C(=O)O[C@H]1CCC=C2C=C[C@H](C)[C@H](CC[C@@H]3C[C@@H](O)CC(=O)O3)[C@H]21	2	-10	2	38*!	-6
S=C(NCc1ccc(Cl)cc1)NC1CCN(Cc2ccccc2)CC1	7	-20	2	71*	-27
CCn1cc(C(=O)N2CCOCC2)c(=O)c2cc(S(=O)(=O)N(C)C3CCCCC3)ccc21	-3	-2	-1	0	32*
CC(C)CN1CCN(Cc2ccc(C#CC(C)(C)O)cc2)CC1CCO (stereo not drawn)	-3	-9	1	33*	7
Cc1ccc(S(=O)(=O)N(C)C)cc1NC(=O)COC(=O)c1n[nH]c(=O)c2ccccc12	-7	-19	0	52*	-21
Cc1cc(OCC(=O)Nc2ccc(C(=O)OC3CCCCC3)cc2)ccc1Cl	.	.	0	.	0
COc1ccc(C(CNC(=O)c2oc3ccc(Cl)cc3c2C)N2CCCCC2)cc1 (stereo not drawn)	-4	-17	-1	-21	-14
CC(C)[C@H](NC(N)=O)C(=O)NCCc1ccc(Cl)cc1	-4	-3	0	-4	-2
OC(CNCC1COc2ccccc2O1)COc1ccc(Cl)cc1 (stereo not drawn)	-2	-4	33*	104*	-19
O=C(CSc1ncc2c(n1)-c1cc(Cl)ccc1N(Cc1ccccc1F)S2(=O)=O)Nc1cccc(C(F)(F)F)c1	.	.	1	.	-11
CN(C)c1ccc(/C=N/NC(=O)C(O)(c2ccccc2)c2ccccc2)o1	1	-8	-1	33*	3
Cc1c(C(=O)NCc2cccc([N+](=O)[O-])c2)sc(=O)n1Cc1ccc(C(C)C)cc1	-7	-6	.	.	.
COc1cccc(CNS(=O)(=O)c2ccc3c(c2)N(C(C)=O)CCO3)c1	-3	-20	0	61*	-19
COC(=O)c1c(C)[nH]c(C(=O)C(C)Sc2nnc(-c3cc(OC)c(OC)c(OC)c3)o2)c1C (stereo not drawn)	-1	-9	-1	32*	5
O=C(NCCc1ccc(Cl)cc1)C1CCN(c2ncccn2)CC1	-2	-26	-2	61*	10
S=C(Nc1cc(Cl)cc(Cl)c1)NC1CCN(Cc2ccccc2)CC1	-3	-26	3	72*	-28
COCCOC(=O)c1c(-c2ccccc2)c(-c2ccccc2)nn(C)c1=O	.	.	-1	.	0
Cc1cc(C)c(S(=O)(=O)N2CCCC2=O)c(C)c1N(C)S(C)(=O)=O	-3	-2	1	38*	-7
COc1cccc(NC(=O)C2CCCN2C(=O)Nc2ccccc2)c1 (stereo not drawn)	-5	-14	-1	33*	4
O=C(CN1C(=O)CSc2ccc(S(=O)(=O)N3CCOCC3)cc21)NCCCN1CCc2ccccc2C1	0	-21	1	47*	-20
COc1ccccc1NS(=O)(=O)c1cc2c(cc1Cl)NC(=O)CO2	.	.	0	.	-8
CCCCN(C(=O)c1ccc2c(c1)OCO2)C1CCS(=O)(=O)C1 (stereo not drawn)	-3	0	2	-26	2
C/C(=N\NC(=O)C1(C)CC1(Br)Br)c1cccc(NC(=O)C2CCC2)c1 (stereo not drawn)	-5	2	-1	30*	-1
Cc1ccc2nc(CSc3nnc(-c4ccncc4)n3C)cc(=O)n2c1	-2	18	0	71*	-4
COc1ccccc1C=NNC(=O)NN=Cc1ccccc1OC	-2	-11	.	.	.
COc1ccc(CNc2nc3ccccc3n2CCN2CCCCC2)c(OC)c1	-6	-44	7	0	-20
CCn1cc2c(n1)-c1c(oc(C(=O)Nc3cccc(C(F)(F)F)c3)c1C)CC2	.	.	1	.	-6
